Screening results (PubChem BioAssay)
Rows were chosen to be rich in hits. Some 0.83% of all compounds tested hit in one or more screens of this group.
SRC3 inh: SRC3 coactivator transcriptional activity inhibitors, primary screen, cell-based, luminescence | 360,000 compounds, 0.17% hits | HEK293 GAL4-SRC3 luciferase reporter | AID 588352, 2011 | inhibition, % at 3.6 µM;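 active means inhibition above a per-campaign cutoff, the mean of all compounds plus 3 SD, cut at about 60% in these data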;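 further: 0% = DMSO-treated cells and 100% = gossypol-treated cells at 36 µM; higher means less SRC3-driven luciferase light from the GAL4 reporter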
Target sequence (Q9Y6Q9 whole entry, looked up, the tested form may be a part): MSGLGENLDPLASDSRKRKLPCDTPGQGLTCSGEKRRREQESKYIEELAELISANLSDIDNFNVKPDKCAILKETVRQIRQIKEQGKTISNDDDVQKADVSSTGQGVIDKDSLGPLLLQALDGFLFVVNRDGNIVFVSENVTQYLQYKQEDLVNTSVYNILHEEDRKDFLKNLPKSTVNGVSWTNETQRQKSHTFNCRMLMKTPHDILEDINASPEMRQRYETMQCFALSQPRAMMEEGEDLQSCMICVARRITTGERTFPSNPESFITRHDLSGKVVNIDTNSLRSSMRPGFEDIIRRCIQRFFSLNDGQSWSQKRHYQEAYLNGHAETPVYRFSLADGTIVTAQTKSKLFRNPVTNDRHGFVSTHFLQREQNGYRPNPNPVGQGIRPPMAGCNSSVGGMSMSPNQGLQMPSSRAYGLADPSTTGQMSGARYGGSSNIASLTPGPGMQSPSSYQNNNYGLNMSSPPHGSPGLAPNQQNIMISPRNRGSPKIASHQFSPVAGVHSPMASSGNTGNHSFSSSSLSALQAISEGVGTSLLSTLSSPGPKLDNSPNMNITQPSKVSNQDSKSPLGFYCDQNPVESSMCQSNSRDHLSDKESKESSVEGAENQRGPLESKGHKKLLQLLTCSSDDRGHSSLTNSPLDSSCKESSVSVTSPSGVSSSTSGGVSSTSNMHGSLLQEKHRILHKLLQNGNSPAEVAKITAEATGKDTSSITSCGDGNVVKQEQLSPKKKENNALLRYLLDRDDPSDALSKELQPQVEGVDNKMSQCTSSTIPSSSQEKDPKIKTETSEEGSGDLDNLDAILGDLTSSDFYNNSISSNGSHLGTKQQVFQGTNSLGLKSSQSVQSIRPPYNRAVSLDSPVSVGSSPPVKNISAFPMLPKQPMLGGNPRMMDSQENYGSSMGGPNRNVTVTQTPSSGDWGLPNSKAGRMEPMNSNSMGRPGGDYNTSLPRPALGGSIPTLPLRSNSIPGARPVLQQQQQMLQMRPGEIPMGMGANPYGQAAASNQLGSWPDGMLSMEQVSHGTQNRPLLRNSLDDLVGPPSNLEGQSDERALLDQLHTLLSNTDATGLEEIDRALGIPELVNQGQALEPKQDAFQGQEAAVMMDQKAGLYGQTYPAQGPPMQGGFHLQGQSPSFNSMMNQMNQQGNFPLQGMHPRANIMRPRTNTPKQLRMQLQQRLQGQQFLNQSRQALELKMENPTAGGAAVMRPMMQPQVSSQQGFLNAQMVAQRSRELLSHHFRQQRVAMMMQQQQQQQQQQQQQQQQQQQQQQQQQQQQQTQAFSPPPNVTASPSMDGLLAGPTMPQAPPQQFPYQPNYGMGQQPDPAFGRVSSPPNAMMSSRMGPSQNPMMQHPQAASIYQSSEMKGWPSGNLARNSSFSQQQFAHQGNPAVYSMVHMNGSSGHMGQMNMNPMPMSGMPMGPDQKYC
SRC1 inh: SRC1 coactivator transcriptional activity inhibitors, primary screen, cell-based, luminescence; Nuclear receptor coactivator 1 (Homo sapiens), Q15788; HEK293 GAL4-SRC1 luciferase reporter; inhibition, % at 3.6 µM; 360,000 compounds, 0.12% hits; AID 588354, 2011;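 active means inhibition above the campaign mean plus 3 SD, with each screening campaign given its own cutoff, cut at about 60% in these data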;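 further: 0% = DMSO treated cells and 100% = gossypol at 36 µM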
Gli-Sufu block: Gli-Sufu pathway antagonists, primary screen, luciferase luminescence, Sufu-KO-LIGHT cells, uHTS; Sufu-KO-LIGHT fibroblasts, Gli luciferase reporter luminescence; inhibition, % at 5 µM; 340,000 compounds, 0.74% hits; AID 588413, 2011;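 active means inhibition above about 55%, limit read from the data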;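 further: 0% = DMSO-treated cells and 100% = wells with medium but no cells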
LRH-1 inv ag: LRH-1 (NR5A2) inverse agonists, primary screen, cell-based, luminescence, HEK293T, StAR-luciferase reporter; Nuclear receptor subfamily 5 group A member 2 (Homo sapiens), O00482; LRH-1 transfected, 24 h; inhibition, % at 3.6 µM; 360,000 compounds, 0.13% hits; AID 602396, 2012;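 active means inhibition above the mean inhibition of all tested compounds plus 3 SD, cut at about 73% in these data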;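 further: 0% = DMSO wells and 100% = reporter-only cells lacking LRH-1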
NCOA2 inhibitor: inhibition of GAL4-SRC2 driven luciferase reporter, primary screen, SRC2 inhibitor project, cell-based, luminescence; Nuclear receptor coactivator 2 (Homo sapiens), Q15596; HEK293 GAL4-SRC2 luciferase reporter; inhibition, % at 9 µM; 370,000 compounds, 0.17% hits;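 active means inhibition above the mean inhibition of all tested compounds plus 3 SD, set per campaign, cut at about 52% in these data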;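 further: 0% = DMSO treated cells and 100% = cells given Gossypol at 36 µM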
Gli antag conf: Gli-SUFU pathway antagonists, confirmation, single concentration, luciferase luminescence, Sufu-KO-LIGHT cells | 2,500 compounds, 40% hits | Gli luciferase reporter | shares compounds with Gli-Sufu block | inhibition, % at 5 µM;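 active means mean inhibition at 5 µM reaching about 45%, limit read from the data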;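 further: plate controls were DMSO-treated cells for no effect and wells lacking cells for full effect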
SufuKO cytotox: cytotoxicity in Sufu-KO-LIGHT cells, confirmation, cytotoxicity control for Gli-SUFU antagonist project, cell-based, ATP luminescence, single concentration. shares compounds with Gli-Sufu block. cytotoxicity, % at 5 µM. 2,500 compounds, 32% hits;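 active means mean cytotoxicity at 5 µM above about 25%, limit read from the data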;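 further: cells exposed to compound overnight for roughly 16 to 18 hours; plate controls were DMSO wells with cells for no effect and medium without cells for full effect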
Wnt3a cs: Wnt3a reporter signal inhibition, confirmation, counter-screen for Gli-SUFU antagonist project, Wnt-LIGHT cells, luminescence, single concentration | Wnt3a-driven luciferase reporter | shares compounds with Gli-Sufu block | inhibition, % at 6.25 µM | AID 651995, 2013 | 2,500 compounds, 20% hits;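 active means mean inhibition above about 25%, limit read from the data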
Numbers without * were called inactive; . = no result given.

SMILES | SRC3 inh | SRC1 inh | Gli-Sufu block | LRH-1 inv ag | NCOA2 inhibitor | Gli antag conf | SufuKO cytotox | Wnt3a cs
CCOC(=O)c1c(NC(=O)COc2ncnc3ccccc23)sc(C(C)=O)c1C | 2 | 2 | 55* | 7 | -9 | 38 | 22 | -9
Cc1ccc(NC(=O)CSc2n[nH]c(-c3ccco3)n2)c(C)c1 | -3 | 12 | 57* | 27 | 5 | 21 | -3 | -18
Cc1ccc(S(=O)(=O)N2CCCCC2C(=O)NCc2ccco2)cc1 (stereo not drawn) | 9 | -19 | 52 | -10 | -5 | 14 | 2 | 24
CCCCCCn1c(=O)[nH]c2c(c1=O)CCC2 | 11 | -2 | 4 | -11 | 12 | . | . | .
CCCn1c(N2CCN(C(=O)NCc3ccccc3)CC2)nc2ccccc21 | 20 | 1 | 57* | -17 | -6 | 34 | 20 | -90
O=C(NNC(=O)c1ccccc1-c1ccccc1C(=O)O)c1ccccc1 | -6 | 12 | -3 | 7 | 2 | . | . | .
COC(=O)[C@]12C[C@H](CC(=O)NCC3CCCCC3)C(=O)N(Cc3ccco3)C1=C[C@H](COCc1ccccc1)O[C@@H]2C | . | . | . | . | 1 | . | . | .
O=C(Cc1ccccc1F)Nc1nc2ccccc2[nH]1 | -15 | -6 | 67* | -46 | -11 | 12 | 8 | -34
CCc1ccc(S(=O)(=O)Nc2c(C)n(C)n(-c3ccccc3)c2=O)cc1 | 9 | -8 | 1 | 16 | -13 | . | . | .
Cc1ccc2[nH]c3c(c2c1)CCCC3C(N)=O (stereo not drawn) | 9 | -3 | -14 | 12 | -19 | . | . | .
N/C(=N/O)c1ccccc1N1CCC(Cc2ccccc2)CC1 | 27 | 7 | 78* | -3 | 21 | 74* | 36* | -25
CCCCCCCNC1=CC(=O)CC(c2ccccc2)C1 (stereo not drawn) | -6 | -13 | 59* | -34 | -26 | 52* | 24 | -38
Cc1cc(N2CCN(c3ccc(C(F)(F)F)cc3[N+](=O)[O-])CC2)c2ccccc2n1 | 4 | 16 | 52 | 22 | -22 | 34 | 19 | -53
CN[C@H]1CCc2cc(OC)c(OC)c(OC)c2-c2ccc(OC)c(=O)cc21 | 33 | -12 | 45 | 49 | -5 | . | . | .
COc1ccc(/C=C2\Sc3ccc(C(=O)N4CCN(Cc5ccccc5)CC4)cc3N(C)C2=O)cc1OC | 28 | 11 | 99* | 32 | 23 | 13 | 13 | -7
CCOC(=O)c1cnc(Nc2nc3ccccc3o2)nc1CSC(=S)N(CC)CC | -33 | -24 | 69* | -24 | 6 | 32 | 20 | -86
CCOCCOC(=O)c1[nH]c2c(c1C)C(=O)CC(c1ccccc1)C2 (stereo not drawn) | 19 | 11 | 52 | 26 | 7 | 53* | 60* | -40
C[C@H](CO)N1C[C@H](C)[C@@H](CN(C)S(=O)(=O)c2ccc(Cl)cc2)Oc2ccc(NS(=O)(=O)c3ccccc3)cc2CC1=O | -1 | -3 | 58* | -23 | 13 | 10 | -12 | -22
CC(=O)c1ccc(NC(=O)Nc2ccc(NS(=O)(=O)c3ccc(C)cc3)cc2)cc1 | 3 | -10 | 75* | 9 | 3 | 22 | 6 | 25*
Cn1c(=O)c2ccccc2n(Cc2cccc(F)c2)c1=O | -7 | 10 | 54 | 7 | 2 | 27 | 3 | 0
